Test results as given in the supplement of paper PMC12494721.
Counter-ions that a name gives are not always drawn.

system: Ruminococcus gnavus DSM 108212; assay: fold change of Tryptamine concentration vs plate DMSO controls (fold change (ratio)); higher = more amine produced, active = hit call of the paper (significant change in both replicates, either direction); conditions: incubation time: 27 h, anaerobic, 37 °C
Method in brief: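 Using LC–triple-quadrupole MS with dynamic MRM, amines were quantified against external calibration curves and corrected for drift within each batch. Samples were whole anaerobic mGAM cultures of four gut strains, grown 27 h at 37 °C from OD 0.1 before 1:1 dilution, extracted with cold acetonitrile/methanol containing 0.1% formic acid and centrifuged. Compounds were present at 20 µM final (sweeteners at 50 µM final). The numbers are fold changes versus plate DMSO controls, each the mean of 2 biological replicates.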

Fold change of Tryptamine concentration, inactive:
CCCCC(CC)CN1C(=O)[C@@H]2[C@H](C1=O)[C@@H]1C=C[C@H]2C1 (mixture of isomers) (20 µM) 1.05
Cc1cc(CC(=O)O)n(C)c1C(=O)c1ccc(Cl)cc1 [Zomepirac sodium salt] (20 µM) 0.972
CC(CNC1CCCCC1)OC(=O)c1ccccc1 (stereo not given) [Hexylcaine hydrochloride] (20 µM) 1.01
CC(C)n1c(/C=C/C(O)CC(O)CC(=O)O)c(-c2ccc(F)cc2)c2ccccc21 (stereo not given) [Fluvastatin sodium salt] (20 µM) 1.04
CCCc1cc(=O)[nH]c(=S)[nH]1 [Propylthiouracil] (20 µM) 1.04
CC(=O)Nc1ccc(OCC(O)CNC(C)C)cc1 (stereo not given) [Practolol] (20 µM) 1.04
C[C@@H]1O[C@@H](O[C@H]2[C@H](Oc3cc(O)c(C(=O)CCc4ccc(O)cc4)c(O)c3)O[C@H](CO)[C@@H](O)[C@@H]2O)[C@H](O)[C@H](O)[C@H]1O [Naringin Dihydrochalcone] (50 µM) 1
Nc1cc(-c2ccncc2)c[nH]c1=O [Amrinone] (20 µM) 1

Fold change of Tryptamine concentration, active:
CN(C(=O)CN(CCO)CC(=O)N(C)C(C)(C)Cc1ccccc1)C(C)(C)Cc1ccccc1 [Oxethazaine] (20 µM) 0.602
CC(=O)OCC1=C(C(=O)O)N2C(=O)[C@@H](NC(=O)Cc3cccs3)[C@H]2SC1 [Cephalothin sodium salt] (20 µM) 0.0635
